Values joined by “and” are separate entries in the source; they are usually repeats but may differ in a detail not shown here. Equal entries are not always repeated. Records with an inconclusive call do not appear. The source holds several records for some structures; these can differ, active in one and inactive in another. Active and inactive are the calls of the source. The call rests on the fitted dose curve; in most records, active means well fitted inhibition curve with a large enough effect in the repeat runs; inconclusive means weak or mixed curves; inactive means no such curve, though single readings can be large or run the other way.

The source of these data is PubChem BioAssay (Tox21).
On the % scale 0 is the no-effect control and ±100 the full control effect; potency means the concentration at half of the fitted maximal effect.

The experiment is described as follows: qHTS assay to identify small molecule antagonists of the estrogen related receptor (ERR) signaling pathway from Tox21 library (AID 1224848). Further: nearly all actives have a fitted effect of over 50% in size. The settings on record: ERR reporter cell line, luciferase antagonist mode, 18 h; series mostly up to 92.4 µM; activity, negative = inhibition: at the top concentration. The source says: U.S. Tox21 Program National Center for Advancing Translational Sciences [NCATS] NIH Chemical Genomics Center [NCGC] U.S. Environmental Protection Agency [EPA] National Institutes of Environmental Health Sciences [NIEHS] National Toxicology Program [NTP] U.S. Food and Drug Administration [FDA] Tox21 Assay Overview: Estrogen related receptors (ERRs), the first orphan nuclear receptors discovered, play an important role in the control of cellular energy metabolism. ERRs are required for high-energy production in response to the environmental challenges. ERR-alpha was also identified as an adverse marker for breast cancer progression; ERR-alpha-positive tumors have a poor prognosis. To screen and to identify environmental compounds that perturb the ERR signaling pathways could provide valuable information for potential therapeutic or preventive measures in the treatment of metabolic disease. For identifying ERR antagonists, ERR cell line (provided by NTP) has been used to screen Tox21 10K library.
Tox21 Assay Protocol Summary: The ERR cells were dispensed at 2,000 cells/5 ul/well in 1536-well white plates using a Multidrop dispenser. After the assay plates were incubated at a 37 C/5% CO2 incubator for 6 hours, 23 nL of compounds dissolved in DMSO, positive and negative controls or DMSO only was transferred to the assay plate by a pin tool. The plates were incubated at 37 C for 18 hours. 4 ul/well of One-Glo reagent was added into the assay plates using a Flying Reagent Dispenser. After 30-minute incubation at room temperature, the luminescence intensity in the plates was measured using a ViewLux plate reader.
Take `Cc1cccc(C)c1`: the Potency result is “inactive”.

As to `Cc1ncc([N+](=O)[O-])n1C`, the Potency result was “inactive”.

Consider `CCCCNC(=O)NS(=O)(=O)c1ccc(C)cc1`, for which the Potency result is “inactive”. On the same count and under the same terms, the same measure for `NS(=O)(=O)c1cc2c(cc1Cl)NCNS2(=O)=O`: “inactive”; for `Cc1ncc([N+](=O)[O-])n1CCO`: “inactive”; for `COc1ccc2cc(S(=O)(=O)N[C@H](CC(=O)N[C@H](Cc3ccc(CN4[C@H](C)CCC[C@@H]4C)cc3)C(=O)N(C)C(C)C)c3ccc4c(c3)OCO4)ccc2c1`: 25.8 µM (active).

As for `CCCCC1(COC(=O)CCC(=O)O)C(=O)N(c2ccccc2)N(c2ccccc2)C1=O`, the Potency result is “inactive”. Consider `O=c1[nH]cnc2c1ncn2[C@H]1CC[C@@H](CO)O1`, for which the Potency result was “inactive”. Still for that read-out and setting: the same measure for `CS(=O)(=O)OCCCCOS(C)(=O)=O`: “inactive”; for `CN(C)C(=O)Nc1ccc(Cl)c(Cl)c1`: “inactive”.

Take `Nc1ccc(O)c([N+](=O)[O-])c1`: the “activity, negative = inhibition” value is 95.1% (inactive). Consider `Cn1c(=O)c2c(ncn2C)n(C)c1=O`, for which the Potency is 61.9 µM (active) and inactive. Take `CCN(CC)C(=O)c1cccc(C)c1`: the Potency result was “inactive”. `O=C(Nc1ncc([N+](=O)[O-])s1)c1cccs1`: the “activity, negative = inhibition” value was 24.9% [at 42.5 µM] (inactive).

For the compound `COc1ccc2c(c1)c(CC(=O)O)c(C)n2C(=O)c1ccc(Cl)cc1`, the Potency is 30.8 µM (active) and inactive. Same read-out and setting: with `CCN(Cc1c(F)cccc1Cl)c1c([N+](=O)[O-])cc(C(F)(F)F)cc1[N+](=O)[O-]` the figure was 61.1 µM (active).

In the case of `CC(C)C(=O)Nc1ccc([N+](=O)[O-])c(C(F)(F)F)c1`, the Potency was 25 µM (active) and 27.3 µM (active) and 13.3 µM (active). Still for that read-out and setting: with `CCCCCCc1ccc(O)cc1O` the entry was “inactive”.

Regarding `Nc1c(N=Nc2ccc(-c3ccc(N=Nc4cc(S(=O)(=O)O)c5ccccc5c4N)cc3)cc2)cc(S(=O)(=O)O)c2ccccc12`, the Potency is 24.3 µM (active). Same read-out and setting: with `CN(C)C(=S)SC(=S)N(C)C` the figure was 886 nM (active) and 1.09 µM (active) and 1.19 µM (active).

With `C1=CC2C3C=CC(C3)C2C1` (stereo not drawn), the “activity, negative = inhibition” value was -3.67% (inactive). Consider `C1CCC(C(CC2CCCCN2)C2CCCCC2)CC1` (stereo not drawn), for which the Potency is 29.8 µM (active).

Turning to `O=CC(=O)c1ccccc1`, the “activity, negative = inhibition” value is -0.187% (inactive). Turning to `O=S1(=O)OC(c2ccc(O)cc2)(c2ccc(O)cc2)c2ccccc21`, the Potency result is “inactive”. Still for that read-out and setting: with `CCOc1ccc(NC(C)=O)cc1` the entry was “inactive”. Same read-out and setting: the same measure for `CN[C@H]1CC[C@@H](c2ccc(Cl)c(Cl)c2)c2ccccc21`: 26.6 µM (active); for `CCCCCCCCCCCCCCCC[N+](C)(C)Cc1ccccc1`: 11.2 µM (active) and 11.1 µM (active) and 11.9 µM (active). As to `COc1ccc(C(Cl)=C(c2ccc(OC)cc2)c2ccc(OC)cc2)cc1`, the Potency was 21.6 µM (active) and 27.3 µM (active) and 26.6 µM (active). Same read-out and setting: with `CC1(C)O[C@@H]2C[C@H]3[C@@H]4CCC5=CC(=O)C=C[C@]5(C)[C@@]4(F)[C@@H](O)C[C@]3(C)[C@]2(C(=O)CO)O1` the entry was “inactive”; with `CC(C)NCC(O)c1ccc(O)c(O)c1` (stereo not drawn), “inactive”; with `CN(C)CCOC(C)(c1ccccc1)c1ccccn1` (stereo not drawn), “inactive”. The same measure, in the same setting: with `CN1CCc2cccc3c2[C@H]1Cc1ccc(O)c(O)c1-3` the figure was 24.6 µM (active) and 18.1 µM (active); with `Nc1c2c(nc3ccccc13)CCCC2`, 61.1 µM (active) and 54.5 µM (active) and inactive.
